According to PubChem BioAssay (NCI):
About 79,000 compounds went through this panel and 15% of them were active in at least one assay; those are over-represented in the sample as a whole. A number with no mark means an inactive call. The source made the active and inactive calls. No stated cut-off is given here; in the data, active means growth inhibition above about 70%; inactive means the rest.

Assay: NCI Yeast Anticancer Drug Screen. Data for the rad50EPP+ strain (AID 151);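 further: 0% = growth of vehicle-treated control cultures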
Settings: S. cerevisiae rad50 mutant strain, at 33.0 µM, active compounds read high
Summary of the method: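 In this screen, rad50EPP+ yeast were exposed to compounds. Growth inhibition was scored against vehicle-treated controls.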

| Compound | growth inhibition |
| --- | --- |
| C=CCC1=C(C)C(OC(=O)/C=C/c2ccccc2)CC1=O (configuration not stated) | 7% |
| NNc1c(F)c(F)cc(F)c1F | 54% |
| COP(=O)(OC)/C(=C\C1=CN(C(c2ccccc2)(c2ccccc2)c2ccccc2)CN1)NC=O | 96% (active) |
| COC(=O)c1cc(-c2ccc(C)cc2)[nH]c(=O)c1C#N | -6% |

Same assay, conditions: S. cerevisiae rad50 mutant strain, at 100.0 µM, active compounds read high

| Compound | growth inhibition |
| --- | --- |
| CCOP(=O)(OCC)C(Cc1ccccc1)N=C(c1ccccc1)c1ccccc1 (configuration not stated) | 94% (active) |
| CCc1ncnc2cc(OCC3CO3)c(OC)cc12 (configuration not stated) | 74% (active) |
| CCOC(=O)[C@H]1Nc2ccccc2C2c3ccccc3CC21 (some centres not stated) | 14% |
| O=CNc1ccc2c(c1)C(=O)c1ccccc1-2 | 95% (active) |
| CCOc1ccc2c(c1)c(CC(=O)O)cn2C | 97% (active) |
| OC1CSCCCSCCSCCCSC1 | -35% |
| N#Cc1c(N)[nH]c2ccc(Sc3ccccc3)cc12 | 51% |
| Cc1ccc(-c2ccc(Nc3c4ccccc4nc4ccccc34)cc2)cn1 | 95% (active) |
| c1ccc2c(c1)NC(NC1Nc3ccccc3N1)N2 | 48% |
| OC(COc1cccc2ccccc12)CN1CCOCC1 (configuration not stated) | -3% |
| CCC/C(Cl)=N\OC(=O)Nc1ccc(Br)cc1 | 81% (active) |
| COc1ccc(/C=C2\SC(=S)N(/C=C/c3nc4ccccc4[nH]c3=O)C2=O)cc1OC | 63% |
| O=C(NNc1ccnc2cc(Cl)ccc12)/C(=C\c1ccccc1Cl)NC(=O)c1ccccc1 | 89% (active) |
| CSC1=NNC(SC)=NN1 | 98% (active) |
| Cc1c(C2=C(Br)C(=O)N(C)C2=O)c(=O)n(C)c(=O)n1C | 3% |
| NCCNc1ccc(NCCN)c2c1C(=O)c1c(O)ccc(O)c1C2=O | 66% |
| Cn1c(=O)c(-c2ccccc2)c(N=[N+]=[N-])c2ccccc21 | -18% |
| CCCCCCCCCCCCCCCCCCOCC(O)COP(=O)(O)OCC1OC(n2cc(F)c(=O)[nH]c2=O)CC1O (configuration not stated) | 89% (active) |
| CCS(=O)(=O)c1ccc(/C=C/C=N/NC(=S)NCC(C)C)cc1 | -9% |
| CCC(=O)Oc1c(Cl)cc(Cl)c2ccccc12 | 49% |

| Compound | growth inhibition |
| --- | --- |
| COc1cc2c3c(cccc3c1)C(=O)N(CCN(C)C)C2=O | 78% (active) |
| CN(C)c1ccc(C(C#N)=C(C#N)C#N)cc1 | 50% |
| O=C(CCCN1CCC2(CC1)CC(=O)N(N1CCCCCC1)C2=O)c1ccc(F)cc1 | 0% |
| O=C1C2C(C(=O)N1c1ccc(OCc3ccccc3)cc1)C1c3ccccc3C2C2CCCCN21 (configuration not stated) | 6% |
| CCN(CC)CCC(=O)c1ccc(Oc2ccc(F)cc2)cc1 | 93% (active) |
| O=Nc1c(NO)ccc2nn(-c3ccccc3)nc12 | 66% |
| CC(=O)SCCC[Si](C)(C)CCCSC(C)=O | 20% |
| O=C(O)C1CCCCC1c1c2ccc(=O)c(O)c-2oc2c(O)c(O)ccc12 (configuration not stated) | -48% |
| Cc1ccc(NN(NC(=O)OC(C)C)C(=O)OC(C)C)cc1 | 64% |
| O=C1c2ccccc2C(=O)c2cc(CBr)ccc21 | 95% (active) |
| Cc1c(C(Cc2ccccc2N(C)C(=O)/C=C\C(=O)O)c2c[nH]c3ccccc23)c2ccccc2n1C (configuration not stated) | 4% |
| CC(C)/C(Cl)=N\OC(=O)Nc1ccc(F)cc1 | 98% (active) |
| O=C1OC(=O)C2CCCC3CCCC1C32 (configuration not stated) | 95% (active) |
| CCOC(=O)C(NC(=O)c1ccccc1)(N1CCN(c2cc3c(cc2F)c(=O)c(C(=O)O)cn3C2CC2)CC1)C(F)(F)F (configuration not stated) | 14% |
| COc1ccc(NC(=S)N/N=C(\c2ccccc2)c2ccccn2)cc1 | 55% |
| C=CCC1=C(C)C(OC(=O)/C=C/c2ccccc2)CC1=O (configuration not stated) | 15% |
| NNc1c(F)c(F)cc(F)c1F | 82% (active) |
| COP(=O)(OC)/C(=C\C1=CN(C(c2ccccc2)(c2ccccc2)c2ccccc2)CN1)NC=O | 97% (active) |
| COC(=O)c1cc(-c2ccc(C)cc2)[nH]c(=O)c1C#N | -4% |

Assay: NCI Yeast Anticancer Drug Screen. Data for the mgt1 strain (AID 153)
Settings: S. cerevisiae mgt1 mutant growth inhibition; at 1.2 µM; active compounds read high
Summary of the method: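 mgt1 strain exposed; growth vs vehicle control recorded as inhibition.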

| Compound | growth inhibition |
| --- | --- |
| CCOP(=O)(OCC)C(Cc1ccccc1)N=C(c1ccccc1)c1ccccc1 (configuration not stated) | 16% |
| CCc1ncnc2cc(OCC3CO3)c(OC)cc12 (configuration not stated) | -14% |
| CCOC(=O)[C@H]1Nc2ccccc2C2c3ccccc3CC21 (some centres not stated) | -4% |
| O=CNc1ccc2c(c1)C(=O)c1ccccc1-2 | 4% |
| CCOc1ccc2c(c1)c(CC(=O)O)cn2C | -3% |
| OC1CSCCCSCCSCCCSC1 | -5% |
| N#Cc1c(N)[nH]c2ccc(Sc3ccccc3)cc12 | -1% |
| Cc1ccc(-c2ccc(Nc3c4ccccc4nc4ccccc34)cc2)cn1 | 4% |
| c1ccc2c(c1)NC(NC1Nc3ccccc3N1)N2 | -4% |
| OC(COc1cccc2ccccc12)CN1CCOCC1 (configuration not stated) | 8% |
| CCC/C(Cl)=N\OC(=O)Nc1ccc(Br)cc1 | 9% |
| COc1ccc(/C=C2\SC(=S)N(/C=C/c3nc4ccccc4[nH]c3=O)C2=O)cc1OC | -1% |
| O=C(NNc1ccnc2cc(Cl)ccc12)/C(=C\c1ccccc1Cl)NC(=O)c1ccccc1 | 2% |
| CSC1=NNC(SC)=NN1 | 12% |
| Cc1c(C2=C(Br)C(=O)N(C)C2=O)c(=O)n(C)c(=O)n1C | -1% |
| NCCNc1ccc(NCCN)c2c1C(=O)c1c(O)ccc(O)c1C2=O | -30% |
| Cn1c(=O)c(-c2ccccc2)c(N=[N+]=[N-])c2ccccc21 | 1% |
| CCCCCCCCCCCCCCCCCCOCC(O)COP(=O)(O)OCC1OC(n2cc(F)c(=O)[nH]c2=O)CC1O (configuration not stated) | 30% |
| CCS(=O)(=O)c1ccc(/C=C/C=N/NC(=S)NCC(C)C)cc1 | -2% |
| CCC(=O)Oc1c(Cl)cc(Cl)c2ccccc12 | -8% |

| Compound | growth inhibition |
| --- | --- |
| COc1cc2c3c(cccc3c1)C(=O)N(CCN(C)C)C2=O | -24% |
| CN(C)c1ccc(C(C#N)=C(C#N)C#N)cc1 | -3% |
| O=C(CCCN1CCC2(CC1)CC(=O)N(N1CCCCCC1)C2=O)c1ccc(F)cc1 | 32% |
| O=C1C2C(C(=O)N1c1ccc(OCc3ccccc3)cc1)C1c3ccccc3C2C2CCCCN21 (configuration not stated) | 4% |
| CCN(CC)CCC(=O)c1ccc(Oc2ccc(F)cc2)cc1 | 49% |
| O=Nc1c(NO)ccc2nn(-c3ccccc3)nc12 | -1% |
| CC(=O)SCCC[Si](C)(C)CCCSC(C)=O | -4% |
| O=C(O)C1CCCCC1c1c2ccc(=O)c(O)c-2oc2c(O)c(O)ccc12 (configuration not stated) | 11% |
| Cc1ccc(NN(NC(=O)OC(C)C)C(=O)OC(C)C)cc1 | 0% |
| O=C1c2ccccc2C(=O)c2cc(CBr)ccc21 | 0% |
| Cc1c(C(Cc2ccccc2N(C)C(=O)/C=C\C(=O)O)c2c[nH]c3ccccc23)c2ccccc2n1C (configuration not stated) | -3% |
| CC(C)/C(Cl)=N\OC(=O)Nc1ccc(F)cc1 | 3% |
| O=C1OC(=O)C2CCCC3CCCC1C32 (configuration not stated) | 34% |
| CCOC(=O)C(NC(=O)c1ccccc1)(N1CCN(c2cc3c(cc2F)c(=O)c(C(=O)O)cn3C2CC2)CC1)C(F)(F)F (configuration not stated) | 1% |
| COc1ccc(NC(=S)N/N=C(\c2ccccc2)c2ccccn2)cc1 | -1% |
| C=CCC1=C(C)C(OC(=O)/C=C/c2ccccc2)CC1=O (configuration not stated) | -6% |
| NNc1c(F)c(F)cc(F)c1F | -17% |
| COP(=O)(OC)/C(=C\C1=CN(C(c2ccccc2)(c2ccccc2)c2ccccc2)CN1)NC=O | 6% |
| COC(=O)c1cc(-c2ccc(C)cc2)[nH]c(=O)c1C#N | 0% |
